Screening results deposited in PubChem by several laboratories.
M1 ag = M1 muscarinic receptor agonists, primary screen, CHO-M1 cells, Fluo-4 calcium, agonist mode; Muscarinic acetylcholine receptor M1; 3% of 64,000 active; Fluo-4 calcium fluorescence; active compounds read high; AID 626, 2007; B-score at 10 µM;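 active = fluorescence rise, raw or as B-score row- and column-corrected plate score, outside the 99.7% band of its plate's samples, either direction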
Cav3 T inh = Cav3.2 calcium influx blockers – cell-based, Fluo-4 calcium fluorescence, FDSS, MLSMR library, primary screen | Voltage-dependent T-type calcium channel subunit alpha-1H (Homo sapiens), O95180 | Cav3.2-expressing cells; active compounds read low | B-score at 10 µM | 4% of 100,000 active | AID 449739, 2010;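 active = single-dose well whose peak fluorescence ratio is a statistical outlier from its plate by either plate-standardised score or position-corrected B-score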
PLAP activator = PLAP enzyme activators, biochemical, luminescence, HTS; 1.2% of 96,000 active; Alkaline phosphatase, placental type (Homo sapiens), P05187; AID 696, 2007; activation fold at 20 µM; purified PLAP enzyme, luminescent substrate read-out; active compounds read high; in the data active = activation fold above about 2
M1 antagonist = antagonists of rat M1 muscarinic receptor; Muscarinic acetylcholine receptor M1 (Rattus norvegicus), P08482; AID 628, 2007; B-score at 10 µM; 3.4% of 64,000 active; CHO-M1 cells, Fluo-4 calcium, ACh EC80 antagonist mode; active compounds read low;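 active = calcium fluorescence response, raw or row-and-column corrected B-score, differing from the plate sample mean either way at a set confidence level, mostly lower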
Target sequence (P08482 whole entry, looked up): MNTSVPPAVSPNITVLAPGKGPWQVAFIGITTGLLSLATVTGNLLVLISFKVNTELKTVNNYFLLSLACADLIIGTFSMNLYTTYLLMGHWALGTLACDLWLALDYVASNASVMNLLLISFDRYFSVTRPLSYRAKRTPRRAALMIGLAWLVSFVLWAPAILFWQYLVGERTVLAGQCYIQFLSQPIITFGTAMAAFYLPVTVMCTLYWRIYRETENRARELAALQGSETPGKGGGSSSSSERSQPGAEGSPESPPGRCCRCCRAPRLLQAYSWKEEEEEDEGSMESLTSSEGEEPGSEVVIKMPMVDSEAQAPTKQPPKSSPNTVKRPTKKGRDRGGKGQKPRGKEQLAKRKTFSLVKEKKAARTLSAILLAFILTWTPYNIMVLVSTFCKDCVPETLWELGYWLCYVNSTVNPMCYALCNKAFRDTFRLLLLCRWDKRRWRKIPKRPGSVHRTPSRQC
M1 ag confirm = rat M1 muscarinic receptor agonists, confirmation, CHO-M1 cells, Fluo-4 calcium, duplicate retest. Fluo-4 calcium fluorescence, agonist mode; actives lie on both sides. shares compounds with M1 ag. fluorescence change (max-min) at 10 µM. AID 1488, 2009. 19% of 1,700 active;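 active = fluorescence change differs from the solvent-only DMSO control mean at a set confidence level in both duplicate runs; inconclusive = differs from solvent-only control mean in just one of two runs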;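 also: an EC20 dose of acetylcholine follows compound addition during the same imaging run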
M4 ag counter = agonist activity at rat M4 receptor, confirmation, counter-screen for M1 allosteric modulator project, cell-based, agonist mode; 9% of 1,700 active; fluorescence change (max-min) at 10 µM; CHO M4/Gqi5 cells, Fluo-4 calcium fluorescence; actives lie on both sides; shares compounds with M1 ag;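 active = fluorescence change differing from the plate's solvent-only control wells at 99.7% confidence in both duplicates, whether higher or lower; inconclusive = differs from solvent controls in only one of two duplicates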
Each line names hits and unclear results; the compound was inactive in the other large screens (follow-up assays come after a bar, where shown). Shown are actives, neighbours in structure and some others; about 7.6% of the full set was active somewhere.

CC(=O)Nc1ccc(NS(=O)(=O)c2ccc3ccccc3c2)cc1	none (no result: M1 ag, M1 antagonist)
CSc1nc2ccc(S(=O)(=O)Nc3c(C)n(C)n(-c4ccccc4)c3=O)cc2s1	M1 ag 6.15, M1 antagonist -2.77 | M1 ag confirm inconclusive | M4 ag counter inactive
O=C(CSc1nnc(CN2CCOCC2)n1-c1ccccc1)Nc1ccc(Cl)cc1	none (no result: PLAP activator)
CCOc1ccc(OCCCC(=O)O)cc1	none (no result: M1 ag, M1 antagonist)
CCC(C(=O)NC1CCCCC1)n1c(SCc2ccccc2F)nc2ccncc21 (stereo not drawn)	none (no result: M1 ag, PLAP activator, M1 antagonist)
COC(=O)c1cc(-c2ccccc2)n(CCN)c1C	none (no result: M1 ag, PLAP activator, M1 antagonist)
Cc1c(C(=O)NCCc2ccccc2)oc2ccc(S(=O)(=O)N3CCC4(CC3)OCCO4)cc12	none
CC(C)=CC(=O)NCc1c(Cl)cccc1-n1cccc1	none (no result: M1 ag, M1 antagonist)
CCOC(=O)C1CCN(c2nc(-c3ccccc3)nc3c2oc2ccccc23)CC1	M1 ag 5.84 | M1 ag confirm inactive | M4 ag counter inactive
COc1ccccc1NC(=O)COc1ccc(CO)cc1Cl	none
Cn1c(=O)c(C(=O)NC2CCCCCCC2)c(O)c2ccccc21	none
COc1ccccc1N(CN1CCCC1=O)C(=O)COc1ccccc1	none
CCOC(=O)c1oc2ccc(S(=O)(=O)Nc3ccc4c(c3)n(C)c(=O)n4C)cc2c1C	M1 ag 5.3 | M1 ag confirm inconclusive | M4 ag counter inactive
CCCOC1CCCN(C(=O)c2cc(Cl)c(Cl)cc2C(=O)O)C1 (stereo not drawn)	M1 ag 36.9, M1 antagonist -3.43 | M1 ag confirm 329 | M4 ag counter inactive
CCn1cc(C(=O)Nc2ccc(NC(=O)c3ccco3)cc2)c(=O)c2ccc(C)nc21	none (no result: Cav3 T inh, PLAP activator)
C=CCN1c2ccccc2[C@]23C[C@@H](C(=O)OC)N(C(=O)c4cccs4)C2=NC(C(=O)OC)=C(C(=O)OC)[C@H]13	none (no result: M1 ag, PLAP activator, M1 antagonist)
CCCC[C@@H]1CCCO[C@@](C(=O)NCc2cc(C)n(C)n2)(C(F)(F)F)C1	none (no result: M1 ag, PLAP activator, M1 antagonist)
Cc1ccccc1NC(=O)N1CCCC(c2nc(-c3ccc(F)cc3)no2)C1 (stereo not drawn)	none
CC(C)COC(=O)NCCOC(=O)Nc1cccc(Cl)c1	M1 ag 7.52, Cav3 T inh -5.67, M1 antagonist -2.16 | M1 ag confirm inactive | M4 ag counter -84.9
CC(=O)c1ccc(OCCCC(=O)OCC(=O)N2CCN(c3ccccc3)CC2)cc1	M1 ag 9.32 | M1 ag confirm inactive | M4 ag counter inactive
CCOC(=O)C1CCCN(c2ncnc3c2oc2ccccc23)C1 (stereo not drawn)	M1 ag 4.21, M1 antagonist -3.34 | M1 ag confirm inactive | M4 ag counter inactive
Cc1ccc(Cl)cc1N1CCN(C(=O)Cn2ccc3ccccc3c2=O)CC1	M1 ag 8.75 | M1 ag confirm inactive | M4 ag counter inactive
COCCNC(=O)C(c1ccc(C)o1)N(CC1CCCO1)C(=O)Cn1nnc2ccccc21 (stereo not drawn)	M1 ag 1.86 | M1 ag confirm inconclusive | M4 ag counter inactive
CCn1c(=O)cc(OCC(=O)NCCCN2CC(C)CC(C)C2)c2ccccc21 (stereo not drawn)	M1 ag 2.17 | M1 ag confirm inconclusive | M4 ag counter inconclusive
CCOC(=O)C1CCCN(c2cc(C)nc3cc(-c4ccc(F)cc4)nn23)C1 (stereo not drawn)	M1 ag 30.4, M1 antagonist -3.82 | M1 ag confirm 386 | M4 ag counter inactive
COc1ccc(NC(=O)c2oc3ccc(S(=O)(=O)N4CCC5(CC4)OCCO5)cc3c2C)cc1	M1 ag 13.2 | M1 ag confirm inconclusive | M4 ag counter inactive
CC1CCC(NC(=O)c2cc3c(=O)n(C)c4ccccc4c3n2C)CC1 (stereo not drawn)	M1 ag 3.7 | M1 ag confirm inactive | M4 ag counter inactive
CS(=O)(=O)N(CC(=O)N/N=C/c1cccs1)c1cccc(Cl)c1Cl	none (no result: M1 ag, M1 antagonist)
COc1ccc(Nc2ncc(C(=O)O)c3ccccc23)cc1	none (no result: M1 ag, M1 antagonist)
COc1ccc2oc(C(=O)C3CC3)c(NC(=O)CCCN3C(=O)c4ccccc4C3=O)c2c1	none (no result: Cav3 T inh, PLAP activator)
Cn1c(C(=O)NC2CCCCC2)cc2c(=O)n(C)c3ccccc3c21	M1 ag 3.81 | M1 ag confirm inconclusive | M4 ag counter inconclusive
Cc1ccc(SCC(=O)Nc2cccc(-c3nnc(-c4ccco4)o3)c2)cc1	none (no result: M1 ag, M1 antagonist)
CC(=O)C[C@H]1c2cc(C(F)(F)F)ccc2S(=O)(=O)N1c1ccc(N(C)C)cc1	none (no result: M1 ag, PLAP activator, M1 antagonist)
Cc1oc2nc(SCCCC(=O)NCCCO)nc(N)c2c1C	M1 ag 4.64 | M1 ag confirm inconclusive | M4 ag counter inconclusive
COc1ccccc1CNC(=O)c1c(N)n(CCCN2CCOCC2)c2nc3ccccc3nc12	none (no result: M1 ag, Cav3 T inh, M1 antagonist)
COc1cccc(N2CCN(c3c4c(nc5ncnn35)CCC4)CC2)c1	M1 ag 6.69 (no result: Cav3 T inh) | M1 ag confirm inactive | M4 ag counter inactive
CC(=O)NC(Cc1ccccc1C)C(=O)NC1CCN(c2c3c(nc4ncnn24)CCC3)CC1 (stereo not drawn)	none (no result: Cav3 T inh, PLAP activator)
COc1ccc(NC(=O)c2cc(-c3cccnc3)nc3c(C)c(C)ccc23)c(OC)c1	none (no result: M1 ag, M1 antagonist)
CCOc1ccc(-c2noc(COC)n2)cc1OC	M1 ag 3.2 | M1 ag confirm inactive | M4 ag counter inactive
CCN1CCN(C(c2cccs2)C(C)NC(=O)CC(C)C)CC1 (stereo not drawn)	M1 ag -2.72 | M1 ag confirm inconclusive | M4 ag counter inactive
COc1ccc(S(=O)(=O)Nc2cc(C)c(O)cc2C(C)C)cc1	M1 ag 4.66 | M1 ag confirm inactive | M4 ag counter inactive
Cc1ccc(CS(=O)(=O)CCC(=O)NCc2cccs2)cc1	M1 ag 4.05 | M1 ag confirm inactive | M4 ag counter inactive
CCOC(=O)c1c(C)[nH]c(N=Nc2ccccc2C)c1C	none (no result: M1 ag, M1 antagonist)
CCN1CCN(S(=O)(=O)c2cc(OC)ccc2OC)CC1	none
CC1Cc2ccccc2N1C(=O)CSc1nnnn1Cc1ccccc1 (stereo not drawn)	none
COc1ccc(-c2nn(C)c3sc(C(=O)NCc4ccco4)cc23)cc1OC	none
COc1cc([C@@H]2[C@H]3CN(C)CC=C3C(C#N)=C(N)C2(C#N)C#N)cc2c1OCO2	M1 ag 6.65 | M1 ag confirm inactive | M4 ag counter inactive
CCOc1ccc(CCNC(=O)C2CCCN(C(=O)N(C)C)C2)cc1OCC (stereo not drawn)	none (no result: PLAP activator)
OCC12COC(c3ccccc3)N1C(c1ccccc1)OC2 (stereo not drawn)	M1 ag 8.27 | M1 ag confirm inactive | M4 ag counter inconclusive
COc1cccc2cc(-c3nc(-c4cccs4)cs3)c(=O)oc12	M1 ag 13.9 | M1 ag confirm inconclusive | M4 ag counter inconclusive
COC(=O)C1=C(N)Oc2cc(C)n(CC3CCCO3)c(=O)c2C1c1ccccc1OC (stereo not drawn)	none
Oc1ccc(CN2CCN(c3ccccc3)CC2)c2cccnc12	none (no result: M1 ag, PLAP activator, M1 antagonist)
O=C(CCSc1nnc(-c2ccco2)o1)Nc1ccc(Cl)cc1	none
